# Reference: the supplement of paper PMC8728848
# The full list was thinned out, with the strongest signals kept by preference.
# B1: Surfactant Protein D (Human); Neck + Carbohydrate Recognition Domain (NCRD) (Homo sapiens) (protein)
# chain: MLLFLLSALVLLTQPLGYLEAEMKTYSHRTMPSACTLVMCSSVESGLPGRDRDGREGPRGEKGDPGLPGAAGQAGMPGQAGPVGPKGDNGSVGEPGPKGDTGPSGPPGPPGVPGPAGREGALGKQGNIGPQGKPGPKGEAGPKGEVGAPGMQGSAGARGLAGPKGERGVPGERGVPGNTGAAGSAGAMGPQGSPGARGPPGLKGDKGIPGDKGAKGESGLPDVASLRQQVEALQGQVQHLQAAFSQYKKVELFPNGQSVGEKIFKTAQFVKPFTEAQLLCTQAGGQLASPRSAAENAALQQLVVAKNEAAFLSMTDSKTEGKFTYPTGESLVYSNWAPGEPNDDGGSEDCVEIFTNGKWNDRACGEKRLVVCEA
# B2: C-Reactive Protein (Homo sapiens), P02741 (protein)
# chain: MEKLLCFLVLTSLSHAFGQTDMSRKAFVFPKESDTSYVSLKAPLTKPLKAFTVCLHFYTELSSTRGYSIFSYATKRQDNEILIFWSKDIGYSFTVGGSEILFEVPEVTVAPVHICTSWESASGIVEFWVDGKPRVRKSLKKGYTVGAEASIILGQEQDSFGGNFEGSQSLVGDIGNVNMWDFVLSPDEINTIYLGGPFSPNVLNWRALKYEVQGEVFTKPQLWP
# What was measured:
# Test in all cases: glycan array binding signal (z-score within array); higher = stronger binding
# [1] = molecular target: Gal(a1-2)Gal; details: glycan notation: IUPAC condensed, linker removed
# In short: (§1)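 The binding signal is a Z-score computed within each array. Data were drawn from 3228 arrays in the Consortium for Functional Glycomics database, restricted to those with a known protein sequence. Scores were averaged over arrays of the same protein sequence at different concentrations or buffers, and over linkers, and negative values can be taken as non-binding.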
# [2] = molecular target: Gal(a1-3)Gal(b1-4)Glc; details: glycan notation: IUPAC condensed, linker removed; mutation: F355A
# In short: as §1
# [3] = molecular target: Gal(a1-3)GalNAc; details: glycan notation: IUPAC condensed, linker removed; mutation: F355A
# In short: as §1
# [4] = molecular target: Gal(b1-4)GlcNAc(b1-2)Man(a1-3)[Gal(b1-4)GlcNAc(b1-2)Man(a1-6)]Man(b1-4)GlcNAc(b1-4)GlcNAc; details: glycan notation: IUPAC condensed, linker removed; mutation: F355A
# In short: as §1
# [5] = molecular target: GalNAc(b1-3)Gal(a1-4)Gal(b1-4)GlcNAc; details: glycan notation: IUPAC condensed, linker removed; mutation: F355A
# In short: as §1
# [6] = molecular target: GlcNAc(a1-6)Gal(b1-4)GlcNAc; details: glycan notation: IUPAC condensed, linker removed; mutation: F355A
# In short: as §1
# [7] = molecular target: GlcNAc(b1-4)Gal(b1-4)GlcNAc; details: glycan notation: IUPAC condensed, linker removed; mutation: F355A
# In short: as §1
# [8] = molecular target: GlcNAc(b1-4)GlcNAc(b1-4)GlcNAc; details: glycan notation: IUPAC condensed, linker removed
# In short: as §1
# [9] = molecular target: GlcNAc(b1-4)GlcNAc(b1-4)GlcNAc(b1-4)GlcNAc(b1-4)GlcNAc; details: glycan notation: IUPAC condensed, linker removed; mutation: F355A
# In short: as §1
# [10] = molecular target: Kdn(a2-3)Gal(b1-4)GlcNAc; details: glycan notation: IUPAC condensed, linker removed; mutation: F355A
# In short: as §1
# [11] = molecular target: Man(a1-2)Man(a1-2)Man(a1-6)[Man(a1-3)]Man; details: glycan notation: IUPAC condensed, linker removed; mutation: F355A
# In short: as §1
# [12] = molecular target: Man(a1-2)Man(a1-3)[Man(a1-2)Man(a1-6)]Man; details: glycan notation: IUPAC condensed, linker removed; mutation: F355A
# In short: as §1
# [13] = molecular target: Man(a1-2)Man(a1-3)[Man(a1-2)Man(a1-6)]Man(a1-6)[Man(a1-2)Man(a1-2)Man(a1-3)]Man; details: glycan notation: IUPAC condensed, linker removed; mutation: F355A
# In short: as §1
# [14] = molecular target: Man(a1-2)Man(a1-6)[Man(a1-3)]Man(a1-6)[Man(a1-2)Man(a1-2)Man(a1-3)]Man(b1-4)GlcNAc(b1-4)GlcNAc; details: glycan notation: IUPAC condensed, linker removed; mutation: F355A
# In short: as §1
# [15] = molecular target: Man(a1-3)[Man(a1-6)]Man(a1-6)[Man(a1-2)Man(a1-3)]Man(b1-4)GlcNAc(b1-4)GlcNAc; details: glycan notation: IUPAC condensed, linker removed; mutation: F355A
# In short: as §1
# [16] = molecular target: Man(a1-3)[Man(a1-6)]Man(a1-6)[Man(a1-3)]Man; details: glycan notation: IUPAC condensed, linker removed; mutation: F355A
# In short: as §1
# [17] = molecular target: Man(a1-3)[Man(a1-6)]Man(a1-6)[Man(a1-3)]Man(b1-4)GlcNAc(b1-4)GlcNAc; details: glycan notation: IUPAC condensed, linker removed; mutation: F355A
# In short: as §1
# [18] = molecular target: Neu5Ac(a2-6)Gal(b1-4)GlcNAc(b1-2)Man(a1-6)[Gal(b1-4)GlcNAc(b1-2)Man(a1-3)]Man(b1-4)GlcNAc(b1-4)GlcNAc; details: glycan notation: IUPAC condensed, linker removed; mutation: F355A
# In short: as §1
# [19] = molecular target: Neu5Gc(a2-3)Gal(b1-4)[Fuc(a1-3)]GlcNAc; details: glycan notation: IUPAC condensed, linker removed; mutation: F355A
# In short: as §1
# [20] = molecular target: Fuc(a1-3)[Gal3S(b1-4)]Glc; details: glycan notation: IUPAC condensed, linker removed
# In short: as §1
# [21] = molecular target: Fuc(a1-3)[GalNAc(b1-4)]Gal(b1-4)GlcNAc; details: glycan notation: IUPAC condensed, linker removed
# In short: as §1
# [22] = molecular target: Gal(a1-4)Gal(b1-4)Gal; details: glycan notation: IUPAC condensed, linker removed
# In short: as §1
# [23] = molecular target: Gal(b1-3)Gal; details: glycan notation: IUPAC condensed, linker removed
# In short: as §1
# [24] = molecular target: Gal(b1-3)GalNAc(b1-3)Gal(a1-4)Gal(b1-4)Glc; details: glycan notation: IUPAC condensed, linker removed
# In short: as §1
# [25] = molecular target: Gal(b1-3)GlcNAc(b1-3)Gal(b1-3)GlcNAc; details: glycan notation: IUPAC condensed, linker removed
# In short: as §1
# [26] = molecular target: Gal(b1-3)[Fuc(a1-4)]GlcNAc(b1-3)Gal(b1-4)GlcNAc; details: glycan notation: IUPAC condensed, linker removed
# In short: as §1
# [27] = molecular target: Gal(b1-3)[Fuc(a1-4)]GlcNAc(b1-3)Gal(b1-4)[Fuc(a1-3)]GlcNAc; details: glycan notation: IUPAC condensed, linker removed
# In short: as §1
# [28] = molecular target: Gal(b1-4)GalNAc(a1-3)[Fuc(a1-2)]Gal(b1-4)GlcNAc; details: glycan notation: IUPAC condensed, linker removed
# In short: as §1
# [29] = molecular target: Gal(b1-4)GalNAc(b1-3)[Fuc(a1-2)]Gal(b1-4)GlcNAc; details: glycan notation: IUPAC condensed, linker removed
# In short: as §1
# [30] = molecular target: Gal(b1-4)Glc6S; details: glycan notation: IUPAC condensed, linker removed
# In short: as §1
# [31] = molecular target: Gal(b1-4)GlcNAc(b1-3)Gal(b1-4)[Fuc(a1-3)]GlcNAc(b1-3)Gal(b1-4)[Fuc(a1-3)]GlcNAc; details: glycan notation: IUPAC condensed, linker removed
# In short: as §1
# [32] = molecular target: Gal3S(b1-3)GalNAc; details: glycan notation: IUPAC condensed, linker removed
# In short: as §1
# [33] = molecular target: Gal3S(b1-4)GlcNAc6S; details: glycan notation: IUPAC condensed, linker removed
# In short: as §1
# [34] = molecular target: Gal4S6S(b1-4)GlcNAc; details: glycan notation: IUPAC condensed, linker removed
# In short: as §1
# [35] = molecular target: GlcA(b1-6)Gal; details: glycan notation: IUPAC condensed, linker removed
# In short: as §1
# [36] = molecular target: GlcNAc(b1-3)Gal(b1-3)GalNAc; details: glycan notation: IUPAC condensed, linker removed
# In short: as §1
# [37] = molecular target: Kdn(a2-3)Gal(b1-3)GlcNAc; details: glycan notation: IUPAC condensed, linker removed
# In short: as §1
# [38] = molecular target: Man(a1-2)Man(a1-2)Man(a1-3)[Man(a1-2)Man(a1-3)[Man(a1-2)Man(a1-6)]Man(a1-6)]Man(b1-4)GlcNAc(b1-4)GlcNAc; details: glycan notation: IUPAC condensed, linker removed
# In short: as §1
# [39] = molecular target: Neu5Ac(a2-3)Gal(b1-4)GlcNAc(b1-3)Gal(b1-4)GlcNAc; details: glycan notation: IUPAC condensed, linker removed
# In short: as §1
# [40] = molecular target: Neu5Ac(a2-3)Gal(b1-4)GlcNAc(b1-6)[Gal(b1-3)]GalNAc; details: glycan notation: IUPAC condensed, linker removed
# In short: as §1
# [41] = molecular target: Neu5Ac(a2-3)Gal6S(b1-4)[Fuc(a1-3)]GlcNAc; details: glycan notation: IUPAC condensed, linker removed
# In short: as §1
# [42] = molecular target: Neu5Ac(a2-8)Neu5Ac(a2-8)Neu5Ac(a2-8)Neu5Ac(a2-3)[GalNAc(b1-4)]Gal(b1-4)Glc; details: glycan notation: IUPAC condensed, linker removed
# In short: as §1
binder,measurement,setting,value
B1,glycan array binding signal (z-score),[1]; mutation: F355A,-0.16
same,glycan array binding signal (z-score),[2],-0.099
same,glycan array binding signal (z-score),[3],-0.129
same,glycan array binding signal (z-score),[4],-0.104
same,glycan array binding signal (z-score),[5],-0.138
same,glycan array binding signal (z-score),[6],-0.164
same,glycan array binding signal (z-score),[7],-0.146
same,glycan array binding signal (z-score),[8]; mutation: F355A,-0.155
same,glycan array binding signal (z-score),[9],-0.122
same,glycan array binding signal (z-score),[10],-0.072
same,glycan array binding signal (z-score),[11],2.74
same,glycan array binding signal (z-score),[12],4.68
same,glycan array binding signal (z-score),[13],15
same,glycan array binding signal (z-score),[14],1.59
same,glycan array binding signal (z-score),[15],2.15
same,glycan array binding signal (z-score),[16],5.56
same,glycan array binding signal (z-score),[17],2.12
same,glycan array binding signal (z-score),[18],-0.15
same,glycan array binding signal (z-score),[19],-0.145
B2,glycan array binding signal (z-score),[20],0.735
same,glycan array binding signal (z-score),[21],-0.478
same,glycan array binding signal (z-score),[1],-0.469
same,glycan array binding signal (z-score),[22],-0.603
same,glycan array binding signal (z-score),[23],-0.554
same,glycan array binding signal (z-score),[24],-0.576
same,glycan array binding signal (z-score),[25],1.62
same,glycan array binding signal (z-score),[26],-0.4
same,glycan array binding signal (z-score),[27],-0.468
same,glycan array binding signal (z-score),[28],-0.454
same,glycan array binding signal (z-score),[29],-0.521
same,glycan array binding signal (z-score),[30],0.381
same,glycan array binding signal (z-score),[31],0.095
same,glycan array binding signal (z-score),[32],0.199
same,glycan array binding signal (z-score),[33],1.48
same,glycan array binding signal (z-score),[34],2.24
same,glycan array binding signal (z-score),[35],-0.49
same,glycan array binding signal (z-score),[36],-0.505
same,glycan array binding signal (z-score),[8],1.94
same,glycan array binding signal (z-score),[37],-0.402
same,glycan array binding signal (z-score),[38],-0.496
same,glycan array binding signal (z-score),[39],-0.055
same,glycan array binding signal (z-score),[40],1.51
same,glycan array binding signal (z-score),[41],0.578
same,glycan array binding signal (z-score),[42],0.158
